# Assay outcomes from PubChem BioAssay.
# TIM10 inh – growth inhibitors of TIM10 yeast strain. S. cerevisiae TIM10 strain growth, BacTiter-Glo luminescence, 24 h. inhibition, % at 10 µM. hit rate 1.4% among 330,000;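 active = inhibition of 40% or more at the single tested concentration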;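 note: wild-type TIM10 isogenic control strain grown at permissive 25 °C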
# tim23-1 inh – growth inhibitors of tim23-1 mutant yeast. hit rate 1.3% among 330,000. S. cerevisiae tim23-1 growth, BacTiter-Glo luminescence, 24 h. inhibition, % at 20 µM;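 active = growth inhibition of the mutant yeast at or above 50%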;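 note: temperature-sensitive mutant grown at 25 °C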
# V-ATPase pHluor – yeast V-ATPase proton transport regulation by pHLuorin; S. cerevisiae, pHLuorin cytosolic pH fluorescence; response, % at 10 µM; hit rate 0.37% among 350,000; AID 504577; in the data active = response mostly above about 7.3%, no sharp cut-off; inactive = mostly below about 5.4%; note: actives read high
# NALP1 yeast inh – inhibitors of NALP1 inflammasome in yeast. S. cerevisiae NALP1/ASC/caspase-1 growth, X-gal OD620, 72 h. inhibition, % at 10 µM. hit rate 0.61% among 280,000. AID 2071; in the data active = inhibition mostly above about 24%, no sharp cut-off; inactive = mostly below about 32%
# tim10-1 inh – growth inhibitors of tim10-1 mutant yeast | S. cerevisiae tim10-1 ts strain growth, BacTiter-Glo, 24 h | inhibition, % at 20 µM | hit rate 2.2% among 330,000 | AID 463190;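 active = inhibition of at least 40%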;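 note: mutant grown at 25 °C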
# NLRP3 yeast inh – NALP3 inhibition in yeast. Yeast reconstituted NLRP3/ASC/caspase-1, beta-gal luminescence, 24 h. inhibition, % at 10 µM. hit rate 0.39% among 330,000;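 active = inhibition of 50% or more; inactive = inhibition below 50%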
# tim23-1 conf – tim23-1 yeast growth inhibition, confirmed; shares compounds with tim23-1 inh; S. cerevisiae tim23-1 growth, BacTiter-Glo luminescence, 24 h; inhibition, % at 20 µM; hit rate 83% among 4,400;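 active = inhibition above about 39% in either of two replicate wells at 20 µM, limit read from the data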;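 note: temperature-sensitive tim23-1 mutant grown at 25 °C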
# Hits are given with their value; - = inactive; . = no result shown. Only some compounds are listed: those with a hit (about 4.2% of all), similar ones and a draw of the others.
SMILES,TIM10 inh,tim23-1 inh,V-ATPase pHluor,NALP1 yeast inh,tim10-1 inh,NLRP3 yeast inh,tim23-1 conf
CN(C)c1c2ccccc2nc2c(F)c(F)c(F)c(F)c12,-,64,-,-,-,-,67
NC(=S)NNc1cccc2cccnc12,-,58,-,-,-,-,-
O=C(NCc1cccnc1)/C(=C\c1ccc(-c2ccc(Br)cc2)o1)S(=O)(=O)c1ccccc1,-,52,-,-,-,-,63
Nc1nc(-c2ccc(NC(=O)c3ccco3)cc2)cs1,-,56,-,-,-,-,70
CC1(C)COC(c2cc([N+](=O)[O-])ccc2Cl)=N1,-,-,-,-,-,-,.
CCOc1ccc(CCNC(=O)CCn2ccc3cc(S(=O)(=O)N4CCCC4)ccc32)cc1,-,-,-,-,-,-,.
C=CC[C@H]1Cc2c(cccc2[N+](=O)[O-])[C@H](CC=C)N1,-,-,-,-,-,-,.
O=C(OCC(=O)C12CC3CC(CC(C3)C1)C2)c1ccc(O)cc1,-,63,-,.,-,-,61
N/C(=N\OC(=O)Cc1ccccc1)c1ccc([N+](=O)[O-])cc1,-,-,-,-,-,-,.
CCN(Cc1ccccc1)C(=O)C1CCN(Cc2ccc(SC)cc2)CC1,-,-,-,-,-,-,.
C=CCNC1=C(Cl)C(=O)c2ccccc2C1=O,-,54,-,-,-,-,44
O=C(Nc1ccc(-c2ccc(N3CCCCC3)nn2)cc1)c1ccco1,-,63,-,.,-,-,66
COc1ccc2[nH]c3c(c2c1)CCNC3=O,-,-,-,.,-,-,.
C=CCC1Cc2c(Br)cccc2C(CC=C)N1 (stereo not drawn),-,53,-,-,-,-,46
CC(C)Sc1ncnc2[nH]ncc12,.,.,-,.,.,.,.
Cc1c(NCc2cc(Cl)cc(Cl)c2O)c(=O)n(-c2ccccc2)n1C,-,55,-,-,-,-,-
O=c1c2ccccc2nc(-c2cccc(Cl)c2)n1O,-,59,-,-,-,-,59
CCCN1C(=O)C(Cc2nc3ccccc3c(=O)n2-c2ccccc2)c2ccccc21 (stereo not drawn),-,51,-,-,-,-,49
O=C(NC1CCCCC1)C(c1cccnc1)N(C(=O)CCl)c1ccc(F)cc1 (stereo not drawn),.,.,-,-,.,.,.
Cc1cc(SCC(=O)N/N=C/c2ccc(O)cc2O)nc2ccccc12,-,51,-,-,-,-,52
O=C([C@H](O)c1ccccc1)N1CCC[C@H]1CO,-,-,-,-,-,-,.
O=C(NCCc1ccccc1)C1CCN(S(=O)(=O)c2cccs2)CC1,-,-,-,-,-,-,.
O=C(O)c1cc(/C=C/c2ccc(N3CCOCC3)cc2)nc2ccccc12,-,52,-,-,-,-,41
O=Cc1ccc(OCC(=O)NCC2CCCO2)cc1 (stereo not drawn),-,-,-,-,-,-,.
COc1ccc(-c2cn3c(C)c(C(=O)N4CCCc5ccccc54)sc3n2)cc1,-,53,-,.,-,-,59
SMILES,TIM10 inh,tim23-1 inh,V-ATPase pHluor,NALP1 yeast inh,tim10-1 inh,NLRP3 yeast inh,tim23-1 conf
Cc1ccc(NC(=O)c2ccc([N+](=O)[O-])s2)cc1S(=O)(=O)N1CCOCC1,-,-,-,.,-,-,.
COc1ccc(CCNC(=O)CNC(=O)Cn2ccc3ccccc3c2=O)cc1OC,-,-,-,.,-,-,.
COc1ccc(OC)c(-c2csc(NC(=O)Cc3ccccc3F)n2)c1,-,51,-,-,-,-,46
CCOc1ccc(S(=O)(=O)N2CCC(C(=O)NC3CC3)CC2)cc1Cl,-,-,-,-,-,-,.
Cc1nn(C(C)C(=O)NCCc2ccco2)c(=O)c2nn(-c3ccccc3)c(C)c12 (stereo not drawn),-,-,-,-,-,-,.
FC(F)(F)c1ccccc1/C=N/n1c(COc2ccccc2)n[nH]c1=S,-,50,-,-,-,-,-
O=C(CN1C(=O)/C(=C/c2ccccc2F)Sc2ccccc21)NCC1CCCO1 (stereo not drawn),-,-,-,-,-,-,.
O=C1/C(=C/c2ccccc2Cl)SC(=S)N1CCCC(=O)N(CCO)c1ccccc1,-,56,-,-,-,-,48
O=C(NC(=S)NCc1ccco1)c1ccc(Br)cc1,-,56,-,-,-,-,45
COc1ccc(NS(=O)(=O)c2cccc(C(=O)NCc3cccnc3)c2)cc1,-,-,-,.,-,-,.
CC(=O)Nc1ccc(S(=O)(=O)NCC(=O)OCC(=O)NCCc2ccccc2)cc1,.,.,-,.,.,.,.
CCOC(=O)c1cccc(OC(=O)CCNC(=O)c2ccc(Cl)cc2)c1,-,57,-,.,-,-,51
O=C(NCC1OCCCN1S(=O)(=O)c1cc(F)ccc1F)C(=O)NC1CCCCC1 (stereo not drawn),-,-,-,-,-,-,.
O=C(O/N=C(\c1ccccc1)c1ccncc1)c1ccccc1Cl,-,52,-,-,-,-,53
Cn1c(C=O)c(C#CC(C)(C)O)c2ccccc21,-,61,-,.,-,-,60
N#Cc1c(-c2ccco2)cc(C2CC2)nc1N,-,-,-,-,-,-,.
COc1ccc(OC)c(CNC(=O)c2nn(C)c3c2CS(=O)(=O)c2ccccc2-3)c1,-,-,-,-,-,-,.
CCCOc1ccc(-c2c(C(=O)N/N=C(\C)c3cccs3)nnn2-c2nonc2N)cc1,-,-,-,-,-,-,.
C=CCOc1ccc(/C=N/NC(=O)CC(=O)NC2CCCCC2)cc1,-,-,-,-,-,-,.
COc1ccc(-c2csc(Nc3cc(C)ccn3)n2)cc1OC,-,94,-,-,-,-,-
CN1c2ccccc2C(=O)C(=C2SCCCS2)S1(=O)=O,-,53,-,-,-,-,54
COc1cc2nc(C3CCC3)nc(N3CCN(c4ccccc4OC)CC3)c2cc1OC,-,53,-,-,-,-,44
O=C(N/N=C/C1CC2C=CC1C2)c1ccccc1O (stereo not drawn),-,-,-,-,-,-,.
CCOc1ccc(N=C(C)C2=C(O)c3ccccc3C2=O)cc1,-,60,-,.,-,-,58
O=C(/C=C/c1ccccc1)Oc1cccc2cccnc12,-,54,-,-,-,-,43
COc1ccc(-c2nc(N)ncc2-c2csc(C)n2)c(O)c1OC,-,-,-,-,-,-,.
CC1(c2ccccc2)NC(=O)N(CC(=O)N2CCN(S(=O)(=O)c3cccc(C(F)(F)F)c3)CC2)C1=O (stereo not drawn),.,.,-,.,.,.,.
O=C(Nc1ccc(Cl)c(Cl)c1)Nc1nnc(CSc2ccccc2)s1,-,-,-,-,-,-,.
Cc1nc2ccc(NC(=O)c3cccs3)cc2c(=O)n1Cc1ccc(Cl)cc1,-,62,-,-,-,-,46
